Test results published in the supplement of paper PMC13380429.

Tested on: Vero E6 infected with SARS-CoV-2
Assay: inhibition of SARS-CoV-2 cytopathic effect; higher = more antiviral protection, active = above 15
Conditions: 48 h

Measured: inhibition of SARS-CoV-2 cytopathic effect

C[C@H](N[C@@H](CCc1ccccc1)C(=O)O)C(=O)N1Cc2ccccc2C[C@H]1C(=O)O [quinaprilat]
inactive: 1 nM -0.56% | 8.33 nM -0.93% | 100 nM -1.42% | 833.33 nM -0.25% | 10000 nM 0.11%

OCC(CO)N[C@H]1C[C@](O)(CO)[C@@H](O)[C@H](O)[C@H]1O [voglibose]
inactive: 1 nM 0.63% | 8.33 nM -8.33% | 100 nM 1.72% | 833.33 nM 2.63% | 10000 nM 2.03%

Cc1cn(C[C@H](N)C(=O)O)c(=O)n(Cc2ccsc2C(=O)O)c1=O
inactive: 1 nM 1.18% | 8.33 nM 1.91% | 100 nM -1.21% | 833.33 nM 0.03% | 10000 nM 2.18%

CC(O)(C(=O)Nc1ccc(S(=O)(=O)c2ccccc2)cc1)C(F)(F)F (stereo not given)
inactive: 1 nM 1.63% | 8.33 nM 1.61% | 100 nM 2.14% | 833.33 nM -0.08% | 10000 nM 14.1%

CCS(=O)(=O)N(Cc1cccnc1)c1cccc(-c2ccc(C#N)cc2)c1
inactive: 1 nM 1.24% | 8.33 nM 1.74% | 100 nM 1.23% | 833.33 nM 4.38% | 10000 nM 8.38%

CC(C(=O)O)c1ccc2c(c1)Cc1ccccc1-2 (stereo not given) [cicloprofen]
inactive: 1 nM 1% | 8.33 nM 0.42% | 100 nM 2.68% | 833.33 nM 1.95% | 10000 nM 4.16%

CC(=O)S[C@@H]1CC2=CC(=O)CC[C@]2(C)[C@H]2CC[C@@]3(C)[C@@H](CC[C@@]34CCC(=O)O4)[C@H]12 [spironolactone]
inactive: 1 nM -0.66% | 8.33 nM -0.55% | 100 nM -0.37% | 833.33 nM 3.98% | 10000 nM 6.39%

Cc1noc(C)c1-c1cc(O)cc([C@@H](O)c2ccccc2)c1
inactive: 1 nM -2.32% | 8.33 nM 1.84% | 100 nM -0.24% | 833.33 nM 1.24% | 10000 nM -8.49%

CC(=O)O[C@]1(C(C)=O)CC[C@H]2[C@@H]3C=C(Cl)C4=CC(=O)CC[C@]4(C)[C@H]3CC[C@@]21C [chlormadinone-acetate]
inactive: 1 nM -13.3% | 8.33 nM -12.7% | 100 nM -10.2% | 833.33 nM -13.4% | 10000 nM -13%

COc1ccc(Nc2ncnc3ccc(OC)cc23)cc1
inactive: 1 nM 4.07% | 8.33 nM 6.4% | 100 nM 6.26% | 833.33 nM 1.4% | 10000 nM -3.12%

CN(C)[C@@H](CCOc1cccc2ccccc12)c1ccccc1 [dapoxetine]
inactive: 1 nM 1.42% | 8.33 nM 3.51% | 100 nM 1.54% | 833.33 nM 0.31% | 10000 nM 1.17%

O=C(O)C(Cl)Cl [dichloroacetate]
inactive: 1 nM 4.14% | 8.33 nM 1.34% | 100 nM 2.35% | 833.33 nM 0.22% | 10000 nM 2.63%

COC(=O)[C@]12CCC(C)(C)C[C@H]1[C@H]1C(=O)C=C3[C@@]4(C)C=C(C#N)C(=O)C(C)(C)[C@@H]4CC[C@@]3(C)[C@]1(C)CC2 [Bardoxolone Methyl]
active: 833.33 nM 33.7%
inactive: 1 nM 2.85% | 8.33 nM 3.94% | 100 nM -1.03% | 10000 nM -23.4%

Cc1ccc(NC(=O)C2(c3ccc4c(c3)OC(F)(F)O4)CC2)nc1-c1cccc(C(=O)O)c1 [lumacaftor]
inactive: 1 nM 2.48% | 8.33 nM 0.38% | 100 nM -1.4% | 833.33 nM -0.17% | 10000 nM 1.24%

Clc1ccc(CCCOCCCN2CCCCC2)cc1 [pitolisant]
inactive: 1 nM 1.67% | 8.33 nM 1.19% | 100 nM -1.62% | 833.33 nM -2.26% | 10000 nM -0.08%

CC[C@@H](C)N(C)C(=O)c1cc2ccccc2c(-c2ccccc2Cl)n1
inactive: 1 nM -0.84% | 8.33 nM 0.72% | 100 nM -0.6% | 833.33 nM 2.81% | 10000 nM 2.78%

O=P(O)(O)C(O)(Cn1ccnc1)P(=O)(O)O [zoledronic-acid]
inactive: 1 nM -0.24% | 8.33 nM 2.18% | 100 nM 1.88% | 833.33 nM 0.51% | 10000 nM -0.12%

Nc1ncnc2c1c(COc1cccc(Cl)c1)nn2C1CCOCC1
inactive: 1 nM -1.11% | 8.33 nM -0.68% | 100 nM -0.3% | 833.33 nM -1.57% | 10000 nM -0.4%
